# About 410 targets per protein were measured; listed, in parts, are those with the strongest signals and a random draw of the rest.
# Experiments:
# Test in all cases: glycan array binding signal (z-score within array); higher = stronger binding
# [1] = tested on: Fuc(a1-2)Gal(b1-3)GalNAc(a1-3)[Fuc(a1-2)]Gal(b1-4)GlcNAc; conditions: glycan notation: IUPAC condensed, linker removed
# Outline: (§1)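 Arrays were curated from the Consortium for Functional Glycomics database, 3228 in total, and kept only where the protein sequence was available. Binding is expressed as a within-array Z-score. This score was averaged across arrays of the same protein sequence at different concentrations or buffers and across linkers, and negative values can be read as non-binding.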
# [2] = tested on: Fuc(a1-2)Gal(b1-3)GlcNAc(b1-3)[Gal(b1-4)GlcNAc(b1-6)]Gal(b1-4)Glc; conditions: glycan notation: IUPAC condensed, linker removed
# Outline: as §1
# [3] = tested on: Fuc(a1-2)Gal(b1-3)GalNAc(a1-3)[Fuc(a1-2)]Gal(b1-4)Glc; conditions: glycan notation: IUPAC condensed, linker removed
# Outline: as §1
# [4] = tested on: Fuc(a1-2)Gal(b1-3)GalNAc(b1-3)Gal; conditions: glycan notation: IUPAC condensed, linker removed
# Outline: as §1
# Fuc(a1-2)Gal(b1-3)GalNAc = conditions: glycan notation: IUPAC condensed, linker removed
# Outline: as §1
# [5] = tested on: Fuc(a1-2)Gal(b1-3)GlcNAc(b1-3)Gal(b1-4)Glc; conditions: glycan notation: IUPAC condensed, linker removed
# Outline: as §1
# [6] = tested on: Fuc(a1-2)Gal(b1-3)GalNAc(b1-3)Gal(a1-4)Gal(b1-4)Glc; conditions: glycan notation: IUPAC condensed, linker removed; mutation: R125K
# Outline: as §1
# [7] = tested on: Fuc(a1-2)Gal(b1-3)GlcNAc(b1-2)Man(a1-3)[Fuc(a1-2)Gal(b1-3)GlcNAc(b1-2)Man(a1-6)]Man(b1-4)GlcNAc(b1-4)GlcNAc; conditions: glycan notation: IUPAC condensed, linker removed
# Outline: as §1
# [8] = tested on: Fuc(a1-2)Gal(b1-3)[Fuc(a1-4)]GlcNAc(b1-2)Man(a1-3)[Fuc(a1-2)Gal(b1-3)[Fuc(a1-4)]GlcNAc(b1-2)Man(a1-3)]Man(b1-4)GlcNAc(b1-4)GlcNAc; conditions: glycan notation: IUPAC condensed, linker removed; mutation: R125K
# Outline: as §1
# [9] = tested on: Fuc(a1-2)Gal(b1-4)Fuc(a1-3)]GlcNAc(b1-2)Man(a1-3)[Fuc(a1-2)Gal(b1-4)[Fuc(a1-3)]GlcNAc(b1-2)Man(a1-6)]Man(b1-4)GlcNAc(b1-4)GlcNAc; conditions: glycan notation: IUPAC condensed, linker removed; mutation: R125K
# Outline: as §1
# [10] = tested on: Fuc(a1-2)Gal(b1-3)GalNAc(b1-3)Gal(b1-4)Glc; conditions: glycan notation: IUPAC condensed, linker removed
# Outline: as §1
# [11] = tested on: Fuc(a1-2)Gal(b1-3)GalNAc(b1-4)[Neu5Ac(a2-3)]Gal(b1-4)Glc; conditions: glycan notation: IUPAC condensed, linker removed
# Outline: as §1
# [12] = tested on: Fuc(a1-2)Gal(b1-3)[Fuc(a1-4)]GlcNAc(b1-2)Man(a1-6)[Fuc(a1-2)Gal(b1-3)[Fuc(a1-4)]GlcNAc(b1-2)Man(a1-3)]Man(b1-4)GlcNAc(b1-4)[Fuc(a1-6)]GlcNAc; conditions: glycan notation: IUPAC condensed, linker removed
# Outline: as §1
# [13] = tested on: Fuc(a1-2)Gal(b1-3)[Fuc(a1-4)]GlcNAc; conditions: glycan notation: IUPAC condensed, linker removed
# Outline: as §1
# [14] = tested on: Fuc(a1-2)Gal(b1-3)GlcNAc(b1-3)[Neu5Ac(a2-6)Gal(b1-4)GlcNAc(b1-6)]Gal(b1-4)Glc; conditions: glycan notation: IUPAC condensed, linker removed
# Outline: as §1
# [15] = tested on: Fuc(a1-2)Gal(b1-3)[Fuc(a1-4)]GlcNAc(b1-3)[Gal(b1-4)GlcNAc(b1-6)]Gal(b1-4)Glc; conditions: glycan notation: IUPAC condensed, linker removed
# Outline: as §1
# [16] = tested on: Fuc(a1-2)Gal(b1-4)GlcNAc(b1-2)Man(a1-3)[Fuc(a1-2)Gal(b1-4)GlcNAc(b1-2)Man(a1-6)]Man(b1-4)GlcNAc(b1-4)GlcNAc; conditions: glycan notation: IUPAC condensed, linker removed
# Outline: as §1
# Fuc(a1-2)Gal(b1-3)GlcNAc = conditions: glycan notation: IUPAC condensed, linker removed
# Outline: as §1
# [17] = tested on: Fuc(a1-2)Gal(b1-3)[Fuc(a1-4)]GlcNAc(b1-2)Man(a1-3)[Fuc(a1-2)Gal(b1-3)[Fuc(a1-4)]GlcNAc(b1-2)Man(a1-6)]Man(b1-4)GlcNAc(b1-4)GlcNAc; conditions: glycan notation: IUPAC condensed, linker removed
# Outline: as §1
# Fuc(a1-2)Gal(b1-4)Glc6S = conditions: glycan notation: IUPAC condensed, linker removed
# Outline: as §1
# Sequence of CHI3L1 (Homo sapiens), P36222 (P36222 whole entry): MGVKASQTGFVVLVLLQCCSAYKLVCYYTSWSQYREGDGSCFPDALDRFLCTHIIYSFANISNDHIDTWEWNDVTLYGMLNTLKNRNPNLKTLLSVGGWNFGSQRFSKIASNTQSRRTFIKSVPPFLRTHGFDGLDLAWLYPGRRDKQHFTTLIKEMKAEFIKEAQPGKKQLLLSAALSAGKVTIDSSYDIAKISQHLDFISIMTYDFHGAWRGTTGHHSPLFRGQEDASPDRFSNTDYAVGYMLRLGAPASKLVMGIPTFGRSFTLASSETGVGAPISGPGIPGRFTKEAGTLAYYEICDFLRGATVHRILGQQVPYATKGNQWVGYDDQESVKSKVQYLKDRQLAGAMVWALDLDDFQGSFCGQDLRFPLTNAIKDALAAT
# Sequence of PILRa (Mus musculus), Q2YSF3 (Q2YSF3 entry or part of it): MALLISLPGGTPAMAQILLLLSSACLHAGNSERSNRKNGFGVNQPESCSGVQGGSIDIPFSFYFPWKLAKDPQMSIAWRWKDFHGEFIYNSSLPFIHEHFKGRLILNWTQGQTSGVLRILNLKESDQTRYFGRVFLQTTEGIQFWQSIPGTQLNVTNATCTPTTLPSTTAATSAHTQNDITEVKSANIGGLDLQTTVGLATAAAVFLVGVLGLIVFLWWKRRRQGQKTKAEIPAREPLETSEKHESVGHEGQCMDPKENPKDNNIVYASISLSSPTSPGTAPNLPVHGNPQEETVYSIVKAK
# Sequence of PILRb (Mus musculus), Q2YSF2 (Q2YSF2 entry or part of it): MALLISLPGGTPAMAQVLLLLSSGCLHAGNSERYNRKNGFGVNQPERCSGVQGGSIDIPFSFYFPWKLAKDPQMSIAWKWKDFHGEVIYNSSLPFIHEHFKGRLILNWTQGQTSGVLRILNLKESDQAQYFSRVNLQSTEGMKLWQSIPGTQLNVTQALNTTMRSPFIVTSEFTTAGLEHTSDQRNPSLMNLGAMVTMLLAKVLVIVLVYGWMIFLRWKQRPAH
# Sequence of 6RG (Lolium perenne) (chain, as listed by the source): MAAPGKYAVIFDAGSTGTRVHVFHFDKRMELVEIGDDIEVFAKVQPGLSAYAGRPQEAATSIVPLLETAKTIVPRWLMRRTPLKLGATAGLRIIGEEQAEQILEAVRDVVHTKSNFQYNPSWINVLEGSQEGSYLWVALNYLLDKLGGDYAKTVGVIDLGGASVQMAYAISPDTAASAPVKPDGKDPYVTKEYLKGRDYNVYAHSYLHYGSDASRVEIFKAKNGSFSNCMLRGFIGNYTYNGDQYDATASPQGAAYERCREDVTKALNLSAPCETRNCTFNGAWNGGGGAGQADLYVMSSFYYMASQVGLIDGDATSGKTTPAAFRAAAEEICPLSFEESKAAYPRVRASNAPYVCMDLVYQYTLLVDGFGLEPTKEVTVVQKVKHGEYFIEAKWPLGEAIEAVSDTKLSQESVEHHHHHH
# Sequence of Avaren (Actinomycete K97) (chain, as listed by the source): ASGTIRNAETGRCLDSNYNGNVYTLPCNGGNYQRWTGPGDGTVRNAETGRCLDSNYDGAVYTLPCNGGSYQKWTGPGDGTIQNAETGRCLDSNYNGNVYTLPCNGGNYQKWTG
# Sequence of Regenerating Gene IV (Homo sapiens), Q9BYZ8 (Q9BYZ8 whole entry, looked up): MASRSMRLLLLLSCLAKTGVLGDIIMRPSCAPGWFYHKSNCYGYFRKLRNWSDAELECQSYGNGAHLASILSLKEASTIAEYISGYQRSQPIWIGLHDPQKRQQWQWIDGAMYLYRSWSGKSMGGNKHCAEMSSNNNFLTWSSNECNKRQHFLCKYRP
# Sequence of CHT (Homo sapiens) (chain, as listed by the source): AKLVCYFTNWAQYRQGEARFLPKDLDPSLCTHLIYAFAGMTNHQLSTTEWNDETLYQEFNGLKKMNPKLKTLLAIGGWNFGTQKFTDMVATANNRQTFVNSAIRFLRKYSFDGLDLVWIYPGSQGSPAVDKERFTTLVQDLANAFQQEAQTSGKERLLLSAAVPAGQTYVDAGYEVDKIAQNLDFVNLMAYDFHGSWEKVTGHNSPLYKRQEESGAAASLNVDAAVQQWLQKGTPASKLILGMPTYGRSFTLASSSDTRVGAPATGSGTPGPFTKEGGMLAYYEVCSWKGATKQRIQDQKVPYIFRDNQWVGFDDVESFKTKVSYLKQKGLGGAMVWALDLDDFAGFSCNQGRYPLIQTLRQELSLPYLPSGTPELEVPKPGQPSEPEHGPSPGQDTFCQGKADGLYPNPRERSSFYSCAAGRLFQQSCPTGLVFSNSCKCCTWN
# Sequence of C3b (Homo sapiens), P01024 (P01024 23-667): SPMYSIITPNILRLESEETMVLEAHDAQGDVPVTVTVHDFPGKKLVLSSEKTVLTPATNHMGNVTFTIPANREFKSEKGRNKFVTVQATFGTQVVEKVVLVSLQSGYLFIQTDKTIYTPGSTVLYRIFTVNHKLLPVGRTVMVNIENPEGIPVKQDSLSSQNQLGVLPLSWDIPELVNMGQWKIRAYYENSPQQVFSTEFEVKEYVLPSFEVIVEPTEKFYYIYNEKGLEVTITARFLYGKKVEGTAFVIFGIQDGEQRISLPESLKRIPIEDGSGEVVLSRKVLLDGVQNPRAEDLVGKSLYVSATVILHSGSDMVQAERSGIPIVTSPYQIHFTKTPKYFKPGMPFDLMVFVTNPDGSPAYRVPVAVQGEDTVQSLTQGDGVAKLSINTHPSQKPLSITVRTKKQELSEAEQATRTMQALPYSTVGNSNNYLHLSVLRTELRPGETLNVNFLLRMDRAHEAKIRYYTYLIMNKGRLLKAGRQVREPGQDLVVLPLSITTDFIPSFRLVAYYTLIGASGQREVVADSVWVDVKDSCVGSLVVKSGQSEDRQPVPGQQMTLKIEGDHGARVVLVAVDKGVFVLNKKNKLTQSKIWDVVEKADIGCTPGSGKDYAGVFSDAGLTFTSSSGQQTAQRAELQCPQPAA
substance,measurement,setting,value
Avaren (Actinomycete K97),glycan array binding signal (z-score),[1],-0.138
same,glycan array binding signal (z-score),[2],-0.128
"PILRa (Mus musculus), Q2YSF3",glycan array binding signal (z-score),[3],0.037
same,glycan array binding signal (z-score),[4],0.134
same,glycan array binding signal (z-score),Fuc(a1-2)Gal(b1-3)GalNAc,-0.151
same,glycan array binding signal (z-score),[5],-0.127
same,glycan array binding signal (z-score),[2],-0.176
"Siglec-8 (Homo sapiens), Q9NYZ4",glycan array binding signal (z-score),[3]; mutation: R125K,0.206
same,glycan array binding signal (z-score),[6],-0.14
same,glycan array binding signal (z-score),Fuc(a1-2)Gal(b1-3)GalNAc; mutation: R125K,-0.339
same,glycan array binding signal (z-score),[7],0.028
same,glycan array binding signal (z-score),[8],1.44
same,glycan array binding signal (z-score),[9],2.42
6RG (Lolium perenne),glycan array binding signal (z-score),[10],7.3
same,glycan array binding signal (z-score),[5],6.52
"C3b (Homo sapiens), P01024",glycan array binding signal (z-score),[11],0.329
CHT (Homo sapiens),glycan array binding signal (z-score),"Fuc(a1-2)Gal(b1-3)GalNAc; mutation: D138V, E140I",0.451
"CHI3L1 (Homo sapiens), P36222",glycan array binding signal (z-score),[7],-0.032
same,glycan array binding signal (z-score),[12],0.653
same,glycan array binding signal (z-score),[13],5.09
MpAFP RI GFP (Marinomonas primoryensis),glycan array binding signal (z-score),[14],-0.127
same,glycan array binding signal (z-score),[15],-0.303
same,glycan array binding signal (z-score),[13],-0.05
same,glycan array binding signal (z-score),[16],-0.295
"PILRb (Mus musculus), Q2YSF2",glycan array binding signal (z-score),Fuc(a1-2)Gal(b1-3)GlcNAc,-0.281
same,glycan array binding signal (z-score),[17],2.44
"Regenerating Gene IV (Homo sapiens), Q9BYZ8",glycan array binding signal (z-score),Fuc(a1-2)Gal(b1-4)Glc6S,2.53

# Source: the supplement of paper PMC8728848
